Data from PubChem BioAssay (NCI).
Where “and” joins values, the source holds several entries; their conditions need not be identical. Equal values may be shown once. This is part of a sample that, as a whole, favours compounds with a hit. Of some 79,000 tested, about 15% had one in any assay. Unmarked numbers belong to inactive results. Calls of active or inactive are those of the source. Cut-off read from the data, not from the text of the source: active = growth inhibition above about 70%; inactive = the rest.

Key:
[1] = NCI Yeast Anticancer Drug Screen. Data for the rad50 strain (AID 155);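 note: 0% = growth of vehicle-only cultures of the same strain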; settings: S. cerevisiae rad50 strain growth inhibition, stronger effect = higher value; at 50.0 µM unless noted
How it was run: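 Cells are treated with compound, grown, and their growth is then scored against vehicle-only cultures of the same repair-deficient yeast strain.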

[2] = NCI Yeast Anticancer Drug Screen. Data for the mec2-1 strain (AID 157); settings: S. cerevisiae mec2-1 strain, stronger effect = higher value; at 50.0 µM unless noted
How it was run: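 Compounds were applied to mec2-1 yeast cells. Their growth was then compared with that of vehicle-treated cultures to give growth inhibition.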

[3] = NCI Yeast Anticancer Drug Screen. Data for the sgs1 mgt1 strain (AID 161);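 note: 0% = growth of cultures given vehicle only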; settings: S. cerevisiae sgs1 mgt1 strain, stronger effect = higher value; at 50.0 µM unless noted
How it was run: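 This yeast growth screen uses a strain with defined DNA-repair lesions; compound-treated growth is compared with vehicle-treated growth.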

[4] = NCI Yeast Anticancer Drug Screen. Data for the cln2 rad14 strain (AID 165);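 note: 0% = growth equal to vehicle treated cultures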; settings: S. cerevisiae cln2 rad14 strain, stronger effect = higher value; at 50.0 µM unless noted
How it was run: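 Strain: cln2 rad14 yeast, altered in cell cycle control and DNA damage repair. Read-out: growth inhibition vs vehicle.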

[5] = NCI Yeast Anticancer Drug Screen. Data for the bub3 strain (AID 167); settings: S. cerevisiae bub3 mutant strain, stronger effect = higher value; at 50.0 µM unless noted
How it was run: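 Part of a panel of yeast mutants defective in DNA damage repair or cell cycle regulation. Each strain is grown with compound, and inhibition is calculated relative to solvent-treated cultures.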

[6] = NCI Yeast Anticancer Drug Screen. Data for the mlh1 rad18 strain (AID 175); settings: S. cerevisiae mlh1 rad18 strain growth inhibition, stronger effect = higher value; at 50.0 µM unless noted
How it was run: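 A repair-deficient yeast strain is exposed to test compound, and growth is scored relative to vehicle-treated controls.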

| Compound | growth inhibition [1] | growth inhibition [2] | growth inhibition [3] | growth inhibition [4] | growth inhibition [5] | growth inhibition [6] |
| --- | --- | --- | --- | --- | --- | --- |
| O=C1NC(N2CCOCC2)=N/C1=C\c1ccc(Cl)cc1 | 1.75% | 3.6% | 4.9% | -6.25% | -11.1% | -29.9% |
| O=C(O)c1c(O)cc(=O)oc1-c1ccc(Cl)cc1 | 10.8% | 0.9% | 3.75% | 4% | 10.4% | 4.75% |
| CCCCCCC(C)OB(OC(C)CCCCCC)OC(C)CCCCCC (stereo not given) | -27.6% | -49% | -0.8% | 13.8% | -41.4% | -0.85% |
| O=C(COCC(=O)N/N=C/C=C/c1ccccc1)N/N=C/C=C/c1ccccc1 | 7.7% | -6.3% | -0.65% | 3.35% | -2.95% | 19.2% |
| CC(C)CCN | 2.75% | 8.9% | -3.35% | 19.1% | 3.3% | 30.2% |
| O=C1c2ccccc2C(=O)N1c1ccc(Cc2ccc(N3C(=O)c4ccccc4C3=O)cc2)cc1 | -11.7% | 10.1% | -2.6% | 42.9% | -0.2% | 14.7% |
| Cc1cc([N+](=O)[O-])ccc1NC(=O)n1nnc2cc(Cl)ccc21 | -5.55% | 0.35% | -5.85% | 1.1% | 21% | 6.9% |
| Cc1cccc(NC(=O)OC/C=C/c2ccccc2)c1 | 10.3% | 70.5% (active) | 53.5% | 0.65% | 31.4% | 4.95% |
| COc1ccc(CCNC(=O)[C@H]2CCCC[C@@H]2CCO)cc1OC | 15.5% | 10.6% | -46.9% | 3.25% | -42.8% | -9% |
| CC(=O)OCC1OC(O)C(NC(=O)C(F)(F)F)C(OC(C)=O)C1OC(C)=O (stereo not given) | 99.6% (active) | 99.8% (active) | 99.7% (active) | 99% (active) | 99.3% (active) | 99.5% (active) |
| CC(Cl)(c1ccccc1)C1OCCO1 (stereo not given) | 1.75% | 19.9% | 8.1% | -20.9% | -5.9% | -1.5% |
| Cc1ccc([N+](=O)[O-])cc1N | 31% | 25.4% | 4.15% | 23.2% | 17.1% | 14.7% |
| N#CC1C(c2ccc(Cl)cc2)C(C(N)=O)C(=O)NC1(O)c1ccccc1 (stereo not given) | -1.45% | -5.4% | 8.45% | 8.95% | 4.15% | 15.6% |
| NC(=O)c1cncn1C1OCC(O)C(O)C1O (stereo not given) | 10.2% | 6.4% | 3.85% | -6.8% | 3.1% | -20.2% |
| CCCCCCCCCCCCC(=O)N1CCOCC1 | 99.5% (active) | 99.7% (active) | 99.8% (active) | 99.5% (active) | 99.6% (active) | 99.5% (active) |
| COC(C(=O)NN)c1ccccc1 (stereo not given) | -25.1% | -60.5% | -59.8% | -43.5% | -35.5% | -35.8% |
| Cc1nccn1C(/C(=N/O)c1ccccc1)c1ccccc1 (stereo not given) | -0.55% | 10.4% | -0.5% | 13.7% | 10.8% | 3.2% |
| CC(C)N(CCO)CC(O)Cn1cnc2ncnc(N)c21 (stereo not given) | 2.15% | -10.8% | -24.9% | 6.7% | -28.4% | 4.45% |
| c1ccc2c(c1)OC1OC2Oc2ccccc21 | -25.8% and -10.4% | -39.1% and -3.85% | -26.3% and 7.8% | 1.6% and -6.05% | -57.5% and 8.1% | -28.9% and 11.8% |
| CCOC(=O)C(=O)Nc1cc(C)no1 | 4.95% | 9.85% | -6.6% | -25.6% | -25.1% | -2% |

| Compound | growth inhibition [1] | growth inhibition [2] | growth inhibition [3] | growth inhibition [4] | growth inhibition [5] | growth inhibition [6] |
| --- | --- | --- | --- | --- | --- | --- |
| COc1ccc(/C(=N\NC(=S)NN)C(c2ccc(OC)cc2)C2C(=O)Oc3ccccc32)cc1 (stereo not given) | 13.4% | 5.85% | 38.4% | -9.3% | 12.7% | 2.85% |
| CCOc1ccccc1NC(=O)/C(=N\NC(C)(C)C)C1C(=O)Nc2ccccc2S1=O (stereo not given) | -4.3% | -27.9% | -9.85% | 9.2% | -6.9% | 10.1% |
| COc1ccc(C2(OC)Oc3cc(OC)ccc3-c3nc4ccccc4nc32)cc1 (stereo not given) | 23.4% | 1.25% | -4.15% | 11.6% | 4.3% | 0.4% |
| CC1=CCC(CC2CO2)C1(C)C (stereo not given) | -27.6% | -48.4% | -17.2% | -9.95% | -35.2% | -31.1% |
| O=C(O)c1ccccc1C(=O)Nc1ccc(S(=O)(=O)Nc2nccs2)cc1 | -22.6% and -6.05% | -15.9% and 9.8% | -17.1% and 19.8% | -4.7% and -20% | -2.35% and -4.15% | -18.5% and 25.6% |
| CC(C)(C)NCCS | -17.1% | -34.9% | -32.4% | 2.95% | -19.9% | -12.8% |
| O=C(Cc1ccc(CC(=O)NCCCCc2ccccc2)cc1)NCCCCc1ccccc1 | 0.75% | -3.25% | -14.9% | -8.85% | -7.9% | 13.1% |
| C[N+]1(Cc2ccco2)CCCCC1 | -12.6% | 9.65% | 0.15% | -14.4% | 9% | -6.85% |
| O=C1NCC(CCl)O1 (stereo not given) | 8.3% | -12.2% | -2.15% | 9.3% | 18.1% | 1.9% |
| O=C(NO)c1ccccc1 | 17.1% | -29.6% | 11.6% | 21.8% | -4% | 27.8% |
| CN(C)Cc1ccccc1 | 28.8% | 15.8% | 14.8% | -58% | 11.1% | 17.6% |
| Nc1ncnc2c1ncn2C1OC(C(O)CO)C(O)C1O (stereo not given) | -0.65% and -17.4% | -1.4% and -71.8% | -4.2% and -6.85% | -81.3% and 10.2% | 1.15% and 16.4% | -16.1% and -31.6% |
| CCOC(=O)c1sc(N)nc1N1CCCC1 | 1.65% | -23.9% | -9.65% | 10.1% | 7% | -2.25% |
| Cc1[nH]c(=O)nc2nc3ccc(Cl)cc3c(N(CCO)CCO)c12 | -24.3% | -20.8% | -12.8% | 19.2% | 19.9% | -8.7% |
| COc1cccc(/C=C/C(C)=N/NC(N)=O)c1 | 6.5% | 0.25% | 5.5% | -7.1% | 6.35% | 8.65% |
| COc1ccc(C2Oc3cc(OC)c(O)cc3[C@@H]2C)cc1 (stereo not given in full) | -7.35% | 28.6% | 2.55% | 15.6% | 54.8% | 31% |
| N#Cc1c(C(F)(F)F)cc(-c2cccs2)nc1SC(C(=O)Nc1cc(C(F)(F)F)cc(C(F)(F)F)c1)c1ccccc1 (stereo not given) | 13.6% | -13.8% | 9.5% | 17.3% | 9.1% | 10.4% |
| O=C(O)c1ccc([N+](=O)[O-])cc1Br | 3.5% | -2.85% | -4.65% | -45% | -23.6% | 6.2% |
| O=C1C2C(c3ccccc3)NC(c3ccccc3)C1C(c1ccccc1)NC2c1ccccc1 (stereo not given) | -13.4% | -8.5% | -35.6% | -18.1% | -65% | 0.9% |
| COC(=O)c1c(C)ccc(C)c1Nc1cc(C)ccc1C | -2.65% | -18% | -1.2% | 9.55% | 5.65% | -15.7% |
